Vif imaging = inhibitors of HIV Vif | HEK293T cells, Vif self-association by quenched fluorescence, imaging, 24 h | inhibition, % at 7.49 µM | hit rate 0.35% among 340,000; in the data active means inhibition above about 50%, passing the limit was not always enough; inconclusive means no clear call, values can overlap the other calls; inactive means below about 31%
HSF-1 act = increases HSF-1 driven luciferase reporter signal; NIH3T3-HGL HSF-1 luciferase reporter, MG132, 8 h; 100% = twice DMSO control signal; activation, % at 9 µM; hit rate 1.7% among 300,000; AID 504408;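 active means mean replicate activation of at least 50% with a set share of replicates each reaching 50%; inconclusive means only one of those two conditions met; inactive means mean below 50% and too few replicates reaching it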;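 further: 0% = median of the neutral control wells and 100% = twice that signal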
HSF1 inhib = HSF1 inhibition | NIH3T3-HGL HSE-luciferase, MG132-induced, luminescence 8 h; active compounds read low | activity change, negative = inhibition, % at 7.5 µM (by protocol) | hit rate 0.77% among 300,000 | AID 2098;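 active means more than half of replicate wells show activity change below -50%, luminescence cut by over half; inconclusive means some wells, but at most half, below -50%; inactive means no replicate well below -50%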;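 further: luciferase reports HSF-1 transcriptional activity via heat shock element; 0% = median of DMSO wells and -100% = zero luminescence signal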
esBAF inh = SWI/SNF esBAF complex inhibition. reporter increase, % at 12.5 µM. hit rate 2% among 350,000. mouse ES cells, Bmi1-luciferase knock-in reporter, 24 h; 100% = twice the neutral-well signal; in the data active means activation above about 40%; inconclusive means no clear call, values can overlap the other calls;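 further: 0% = median of the plate's neutral control wells and 100% = double that signal; a rise in the Bmi1 reporter signal indicates esBAF inhibition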
* = called active by the depositor; ? = inconclusive; . = no result given. A selection: hits, their analogues and other compounds. The true share with any hit is near 3.4%.

SMILES	Vif imaging	HSF-1 act	HSF1 inhib	esBAF inh
COc1ccc2c(c1)O/C(=C\c1sccc1C)C2=O	-6	27	10	42*
C=CCc1c(C)nc2c(-c3ccccc3)cnn2c1N1CCOCC1	3	-55	-45	84*
COc1ccc(-n2nc(C(=O)NCC(=O)N3CCN(c4ccccc4F)CC3)c3ccccc3c2=O)cc1OC	-13	24	-5	30
Cn1c(CCCOc2ccc(Cl)cc2Cl)nnc1SCC(=O)Nc1cccc(F)c1	-10	54*	37	.
CNc1nc(C)c(C(=O)OCc2ccccc2)s1	16	24	17	75*
CC(=O)Nc1ccc(NC(=O)COC(=O)c2c(C)nn(-c3ccccc3)c2C)cc1	-1	-2	-12	.
Clc1ccccc1CSc1cc2c(nn1)-c1ccccc1CC2	-16	43	18	88*
COc1cc(N/N=C/c2ccccc2O)ncn1	-7	65*	21	.
C=CCNc1ncnc2c1ncn2C1OC(CO)C(O)C1O (configuration not stated)	60*	-7	-9	0
Cc1ccc(S(=O)(=O)Nc2cccc3c2O[C@H](CN(C)S(=O)(=O)c2cccs2)[C@@H](C)CN([C@@H](C)CO)C3=O)cc1	.	.	.	-7
Cn1cc(C(=O)N/N=C/C(Br)=C/c2ccccc2)ccc1=O	4	90*	62	.
Cc1nn(-c2nc3ccccc3[nH]2)c(N)c1-c1ccc(Cl)cc1	.	.	.	61*
COc1cccc(C(=O)Oc2ccccc2/C=C\C(=O)c2cc3ccccc3o2)c1	-3	131*	129	.
O=C(Nc1ccc(NC(=O)c2ccc([N+](=O)[O-])o2)cc1Cl)c1ccco1	-1	162*	121	.
CCOC(=O)c1c(NC(=O)CSc2nnc(CNc3ccc(F)cc3)o2)sc(C)c1C	-10	25	12	.
Cc1cc2c3c(c1)C1(C(=O)N3C(C)(C)CC2C)C(C#N)=C(N)Oc2cc(O)ccc21 (configuration not stated)	-1	67*	24	.
O=C(Nc1ccc2c(c1)[C@H]1C[C@H](CC(=O)N3CCOCC3)O[C@@H](CO)[C@H]1O2)Nc1ccccc1F	.	.	.	-5
C[C@H](CO)N1C[C@H](C)[C@@H](CN(C)C(=O)C2CCC2)Oc2ncc(-c3ccc(F)cc3)cc2C1=O	.	.	.	3
Nc1nc(Cl)cc(-c2ccccc2)n1	-2	-7	5	.
CC(C)NC(=O)CCc1nnc(Cc2cccc(C(F)(F)F)c2)o1	17	31	8	67*
COc1ccc(CN2C3CCC2CC(NC(=O)c2cc(OC)c(OC)c(OC)c2)C3)cc1 (configuration not stated)	63*	15	2	-9
COc1ccc(NC(=O)N(C)C[C@H]2Oc3c(NC(=O)Nc4ccc(F)cc4)cccc3C(=O)N([C@H](C)CO)C[C@H]2C)cc1	.	.	.	3
CC1=CN2C(=N)/C(=C/c3ccc([N+](=O)[O-])o3)C(=O)N=C2S1	3	75*	53	.
CCOc1ccc(S(=O)(=O)Nc2cccc(C(=O)N(C)CC(=O)Nc3cccc(OC)c3)c2)cc1	18	8	-3	-4
C[C@H](CO)N1C[C@H](C)[C@H](CN(C)C(=O)c2cccc(F)c2)Oc2ncc(-c3cncnc3)cc2C1=O	.	.	.	4
SMILES	Vif imaging	HSF-1 act	HSF1 inhib	esBAF inh
COc1ccc(C(=O)N2CCc3ccc(NC(=O)c4ccccn4)cc3C2)cc1F	-2	43	3	52*
CC1=NN(C(N)=S)C(=O)C1N=Nc1ccc([N+](=O)[O-])cc1 (configuration not stated)	4	21	26	76*
O=C(c1ccco1)N1CC2(CC(c3ccc(Cl)cc3)=NO2)CN1Cc1ccc(Br)cc1 (configuration not stated)	-5	.	.	-6
CC(=O)Nc1ccc(NC(=O)c2ccccc2Sc2ccc([N+](=O)[O-])cc2Cl)cc1	-11	76*	33	-4
O=C(Oc1ccccc1/C=C\C(=O)c1cc2ccccc2o1)c1cccc(F)c1	2	235*	199	.
CN(CC(=O)Nc1ccc(F)cc1)C(=O)COC(=O)c1cc(S(=O)(=O)N(C)C)ccc1N1CCCC1	8	-74	-68*	-1
C[C@H]1CN([C@@H](C)CO)C(=O)c2cc(NC(=O)c3ccncc3)ccc2O[C@H]1CN(C)C(=O)NC1CCCCC1	.	.	.	-4
O=C(Nc1cccnc1)c1cc2c(s1)-c1ccccc1OC2	-8	23	0	29
Cc1ccc(OCC(=O)N(Cc2ccco2)C2CCS(=O)(=O)C2)cc1C (configuration not stated)	-1	-16	-6	0
O=C(Nc1ccccc1)Nc1cccc(Cl)c1Cl	-11	25	24	60*
COC(=O)c1c(C)[nH]c(C(=O)/C=C/c2cccc(Cl)c2)c1C	-1	356*	267	.
COc1cc(NC(=O)Cn2ncc(Cl)c(Cl)c2=O)c(C)cc1[N+](=O)[O-]	19	-93	-93*	.
Cc1cc(C(=O)Nc2cc(C(C)(C)C)on2)c(C)o1	1	38	19	63*
C[C@@H]1CCCCO[C@@H](CN(C)C(=O)C2CCCCC2)[C@H](C)CN([C@H](C)CO)C(=O)c2cc(NC(=O)Nc3ccc4c(c3)OCO4)ccc2O1	.	.	.	19
COc1ccc(C(=O)/C=C2/C(=O)Nc3ccccc32)cc1OC	-3	243*	181	-4
COc1ccc(CNC(=O)C[C@H]2C=C[C@@H](NC(=O)Nc3ccc4c(c3)OCO4)[C@H](CO)O2)cc1	.	.	.	-2
COCC(=O)Nc1ccc2c(c1)OC[C@@H](C)N(C(=O)c1ccncc1)C[C@H](C)[C@@H](OC)CN(C)C2=O	.	.	.	-2
C[C@@H]1CN([C@H](C)CO)C(=O)c2cccc(NS(C)(=O)=O)c2O[C@@H]1CN(C)S(=O)(=O)c1ccccc1	.	.	.	1
COC(=O)c1cc(S(=O)(=O)NCCc2ccccc2)c[nH]1	16	-84	-81*	-5
CC(=O)c1cccc(NC(=O)c2csc3c2CCCCC3)c1	-5	14	8	.
CNC[C@H]1Oc2c(NC(=O)Nc3ccc4c(c3)OCO4)cccc2C(=O)N([C@H](C)CO)C[C@H]1C	.	.	.	-6
CCn1c(COc2ccc(C)cc2)nc2ccccc21	-3	81*	47	.
Cc1ccc(/C=N/N(Cc2ccccc2)c2ccccc2)o1	4	106*	60	.
C[C@@H]1CCCCO[C@@H](CN(C)C(=O)C2CCCCC2)[C@@H](C)CN([C@@H](C)CO)C(=O)c2cc(NS(C)(=O)=O)ccc2O1	.	.	.	-5
O=C([C@@H]1N[C@@H]2c3ccc(C4=CCCCC4)c(=O)n3C[C@@H]2[C@H]1CO)N1CCc2ccccc2C1	.	.	.	4
SMILES	Vif imaging	HSF-1 act	HSF1 inhib	esBAF inh
Cc1cccc2c1-c1sc(C(=O)Nc3cccnc3)cc1CO2	-9	1	6	50*
COc1ccc(NC(=O)Cn2nnc(C(=O)NCc3cccs3)c2N)cc1	3	-2	-3	.
CNC(=O)C[C@@H]1CC[C@H]2[C@H](COc3ccc(NC(=O)c4ccc(C(F)(F)F)cc4)cc3C(=O)N2C)O1	.	.	.	13
O=C(/C=C/c1ccccc1)Nc1cccc(C(=O)NCCCc2ccccc2)c1	-4	.	.	43*
COc1ccc(-c2cnc3c(c2)C(=O)N([C@H](C)CO)C[C@H](C)[C@H](CN(C)S(C)(=O)=O)O3)cc1	.	.	.	-1
Cc1ccc(S(=O)(=O)c2cn(Cc3ccc(F)cc3)c3cc4c(cc3c2=O)OCO4)cc1	-16	43	9	9
COc1ccccc1C#Cc1ccc([C@@H]2[C@@H](CO)N3CCCCN(S(C)(=O)=O)C[C@H]23)cc1	.	.	.	2
Cc1cccc(OCC(=O)O/N=C(\N)c2ccccn2)c1C	.	13	21	72*
COc1ccc(Nc2oc(-c3ccccc3)nc2C#N)cc1	-1	-8	4	47*
Cc1ccnc(NC(=O)c2sc3cc(Cl)ccc3c2Cl)c1	1	54*	6	.
